C diff growth – blocks growth of Clostridium difficile | Clostridium difficile clinical isolate growth, OD600, 24 h; stronger effect = lower value | AID 1259249 | hit rate 0.25% among 86,000 | growth activity, negative = inhibition, % at 16 µg/mL (by protocol);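 active = mean growth activity at or below -80% and every replicate also at or below -80%; inconclusive = mean at or below -80% but some replicate above -80%; inactive = mean growth activity above -80%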
T cruzi growth-1 – blocks T. cruzi growth in NIH3T3 culture. inhibition, % at 8.34 µM. hit rate 5.9% among 77,000. T. cruzi beta-gal in NIH3T3, GalScreen luminescence, 90 h;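 active = mean inhibition above about 93%, with at least 55% of replicates each passing it, limit read from the data, passing the limit was not always enough; inconclusive = only one of those two conditions holds; inactive = neither condition holds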
Pf Dd2 inh – P. falciparum Dd2 growth inhibition | activity change, % at 10 µM | hit rate 2.3% among 94,000 | SYBR Green, 72 h; stronger effect = lower value | AID 1159554; in the data active = activity change below about -80%; inconclusive = no clear call, values can overlap the other calls
T cruzi growth-2 – inhibitors of T. cruzi proliferation. shares compounds with T cruzi growth-1. T. cruzi beta-gal in NIH3T3, GalScreen luminescence, 90 h. inhibition, % at 8.35 µM. hit rate 72% among 5,600. AID 651739;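 active = mean replicate inhibition above about 95% and at least 55% of replicates individually reaching it, limit read from the data; inconclusive = only one of the two criteria is met; inactive = neither criterion is met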
T cruzi growth-3 – blocks T. cruzi growth in NIH3T3 host cells | shares compounds with T cruzi growth-1 | T. cruzi beta-gal in NIH3T3, GalScreen luminescence, 90 h | inhibition, % at 2.09 µM | hit rate 21% among 5,600;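 active = mean inhibition above about 95%, with at least 55% of replicates also reaching it, limit read from the data; inconclusive = meets just one of the two conditions; inactive = meets neither condition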
NIH3T3 tox – kills mouse NIH/3T3 fibroblasts; shares compounds with T cruzi growth-1; NIH/3T3 viability, CellTiter-Glo ATP luminescence, 90 h; cytotoxicity (signal decrease), % at 8.35 µM; hit rate 14% among 5,600; AID 651742;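 active = mean signal decrease across replicates above about 35% based on untreated-well scatter, with enough replicates individually passing, limit read from the data; inconclusive = no rule stated though some were filed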
NIH3T3 tox 2 – kills mouse NIH/3T3 fibroblasts; shares compounds with T cruzi growth-1; NIH/3T3 viability, CellTiter-Glo ATP luminescence, 90 h; inhibition, % at 24.9 µM; hit rate 56% among 5,600; AID 651744;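 active = mean loss of cell viability signal at or above a set limit, and enough replicates individually reaching it; inconclusive = meets only the mean limit or only the replicate share; inactive = meets neither condition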
Hits are given with their value. This is a sample that favours compounds with a hit; in the whole collection about 6.7% have one here.

Screening COc1cccc(C#Cc2ccc([C@@H]3[C@@H](C#N)N(C(=O)C4CCC4)[C@@H]3CO)cc2)c1 returned C diff growth inactive, T cruzi growth-1 102, Pf Dd2 inh inactive, T cruzi growth-2 109, T cruzi growth-3 inactive, NIH3T3 tox inactive and NIH3T3 tox 2 inactive.
`C[C@H](CO)N1C[C@H](C)[C@@H](CN(C)S(=O)(=O)c2ccc(F)cc2)Oc2ncc(C#CC3CCCCC3)cc2C1=O` gave C diff growth inactive, T cruzi growth-1 inactive and Pf Dd2 inh inactive.
For CC(C)CC#Cc1ccc2c(c1)O[C@H](CN(C)C(=O)NC1CCCC1)[C@@H](C)CN([C@H](C)CO)S2(=O)=O the results were C diff growth inactive, T cruzi growth-1 inactive and Pf Dd2 inh inactive.
For CCCC#Cc1ccc2c(c1)O[C@H](CN(C)C(=O)C1CC1)[C@@H](C)CN([C@H](C)CO)S2(=O)=O the results were C diff growth inactive, T cruzi growth-1 inactive and Pf Dd2 inh inactive.
Screening C[C@@H]1CN([C@@H](C)CO)C(=O)Cc2cc(NC(=O)CCCCCC(=O)Nc3ccccc3N)ccc2O[C@H]1CN(C)Cc1ccc2c(c1)OCO2 returned C diff growth inactive and Pf Dd2 inh inactive.
For CC(C)NC(=O)N1CCCCN2[C@H](C1)[C@H](c1ccc(C#C[C@H](C)O)cc1)[C@@H]2CO the results were C diff growth inactive, T cruzi growth-1 inactive and Pf Dd2 inh inactive.
`C[C@@H]1CN([C@@H](C)CO)S(=O)(=O)c2ccc(C3=CCCC3)cc2O[C@H]1CN(C)C(=O)Nc1ccc2c(c1)OCO2` gave C diff growth inactive, T cruzi growth-1 112, Pf Dd2 inh inactive, T cruzi growth-2 106, T cruzi growth-3 inactive, NIH3T3 tox inactive and NIH3T3 tox 2 61.
C[C@@H]1CN([C@@H](C)CO)C(=O)c2cc(N(C)C)ccc2O[C@@H](C)CCCCO[C@@H]1CN(C)Cc1ccc(C(F)(F)F)cc1 was read as C diff growth inactive, T cruzi growth-1 inactive and Pf Dd2 inh inactive.
`COCC#Cc1ccc2c(c1)O[C@@H](CN(C)Cc1ccncc1)[C@@H](C)CN([C@H](C)CO)S2(=O)=O` gave C diff growth inactive, T cruzi growth-1 inconclusive, Pf Dd2 inh inactive, T cruzi growth-2 105.5, T cruzi growth-3 inactive, NIH3T3 tox inactive and NIH3T3 tox 2 inactive.
C[C@@H]1CN([C@@H](C)CO)C(=O)c2cccc(NC(=O)C3CCOCC3)c2O[C@@H]1CN(C)Cc1ccc(Oc2ccccc2)cc1 was read as C diff growth inactive, T cruzi growth-1 inactive and Pf Dd2 inh inactive.
Screening C[C@H]1CCCCO[C@H](CN(C)C(=O)Nc2ccc(C(F)(F)F)cc2)[C@@H](C)CN([C@@H](C)CO)C(=O)c2cc(NC(=O)NC3CCCCC3)ccc2O1 returned C diff growth inactive, T cruzi growth-1 109, Pf Dd2 inh -87, T cruzi growth-2 97, T cruzi growth-3 107, NIH3T3 tox inactive and NIH3T3 tox 2 inactive.
`CN(C)C(=O)C[C@@H]1C[C@@H]2c3cc(NC(=O)NC4CCCC4)ccc3O[C@@H]2[C@H](CO)O1` gave C diff growth inactive, T cruzi growth-1 inactive and Pf Dd2 inh inactive.
C[C@H](CO)N1C[C@H](C)[C@@H](CN(C)S(=O)(=O)c2ccc(F)cc2)OCCCC[C@H](C)Oc2ccc(NC(=O)Nc3ccc(F)cc3)cc2C1=O was read as C diff growth inactive, T cruzi growth-1 100, Pf Dd2 inh inactive, T cruzi growth-2 108, T cruzi growth-3 inactive, NIH3T3 tox inactive and NIH3T3 tox 2 inactive.
Screening O=C(C[C@@H]1CC[C@@H]2[C@H](COC[C@@H](O)CN2C(=O)Nc2ccc(F)cc2)O1)NC1Cc2ccccc2C1 returned T cruzi growth-1 inactive and Pf Dd2 inh inactive.
Screening O=C(C[C@@H]1C=C[C@H](NC(=O)CC2CC2)[C@H](CO)O1)NCc1ccc(-c2ccccc2)cc1 returned T cruzi growth-1 inactive and Pf Dd2 inh inactive.
`C[C@H](CO)N1C[C@H](C)[C@@H](CN(C)Cc2cccnc2)Oc2cc(C3=CCCCC3)ccc2S1(=O)=O` gave C diff growth inactive and Pf Dd2 inh inactive.
For CN(C)C(=O)c1cccc(-c2ccc([C@@H]3[C@H]4CN(C(=O)C5CCCCC5)CC(=O)N4[C@H]3CO)cc2)c1 the results were C diff growth inactive and Pf Dd2 inh inactive.
For C[C@@H]1CN([C@H](C)CO)S(=O)(=O)c2ccc(C#CCN(C)C)cc2O[C@H]1CN(C)Cc1ccc2c(c1)OCO2 the results were C diff growth inactive, T cruzi growth-1 105, Pf Dd2 inh inactive, T cruzi growth-2 100, T cruzi growth-3 inactive, NIH3T3 tox 59 and NIH3T3 tox 2 107.
COc1ccc(CN(C)C[C@H]2OCc3cn(nn3)CCCC(=O)N([C@H](C)CO)C[C@@H]2C)cc1 was read as C diff growth inactive, T cruzi growth-1 inactive and Pf Dd2 inh inactive.
For Cc1ccc(S(=O)(=O)N[C@@H]2CC[C@@H](CCNC(=O)Cc3ccccn3)O[C@H]2CO)cc1 the results were C diff growth inactive, T cruzi growth-1 inconclusive, Pf Dd2 inh inactive, T cruzi growth-2 inactive, T cruzi growth-3 inactive, NIH3T3 tox inactive and NIH3T3 tox 2 inactive.
`O=C(C[C@@H]1CC[C@H](NC(=O)C2CCOCC2)[C@H](CO)O1)NCc1ccncc1` gave C diff growth inactive and Pf Dd2 inh inactive.
`C[C@@H]1CN([C@@H](C)CO)S(=O)(=O)c2ccc(C3=CCCCC3)cc2O[C@H]1CN(C)Cc1ccncc1` gave C diff growth inactive, T cruzi growth-1 114, Pf Dd2 inh inactive, T cruzi growth-2 95, T cruzi growth-3 107, NIH3T3 tox 46 and NIH3T3 tox 2 95.
For CCCC#Cc1ccc([C@@H]2[C@H]3CN(Cc4cccnc4)CCCCN3[C@H]2CO)cc1 the results were C diff growth inactive, T cruzi growth-1 inactive and Pf Dd2 inh inactive.
Cc1ccc(S(=O)(=O)N(C)C[C@@H]2Oc3ncc(-c4cccc(C(F)(F)F)c4)cc3C(=O)N([C@H](C)CO)C[C@@H]2C)cc1 was read as C diff growth inactive, T cruzi growth-1 126, Pf Dd2 inh inactive, T cruzi growth-2 106, T cruzi growth-3 inactive, NIH3T3 tox 48 and NIH3T3 tox 2 43.
For CCCC#Cc1ccc2c(c1)O[C@@H](CN(C)C(=O)C1CCC1)[C@H](C)CN([C@H](C)CO)S2(=O)=O the results were C diff growth inactive, T cruzi growth-1 inactive and Pf Dd2 inh inactive.
Screening CCCC(=O)Nc1ccc2c(c1)C(=O)N(C)[C@H]1CC[C@@H](CC(=O)NCCN3CCCCC3)O[C@H]1CO2 returned C diff growth inactive, T cruzi growth-1 99.2, Pf Dd2 inh inactive, T cruzi growth-2 97.9, T cruzi growth-3 inactive, NIH3T3 tox inactive and NIH3T3 tox 2 inactive.
COc1ccc(C#Cc2cnc3c(c2)C(=O)N([C@H](C)CO)C[C@H](C)[C@H](CN(C)Cc2ccccc2)O3)cc1OC was read as C diff growth inactive, T cruzi growth-1 inactive and Pf Dd2 inh inactive.

Screening data from PubChem.
